Laboratory results from PubChem BioAssay (NCI).
Values joined by “and” are separate entries in the source; they are usually repeats but may differ in a detail not shown here. Equal entries are not always repeated. The panel holds about 83,000 compounds, 20% with a hit somewhere; the sample as a whole holds those more often.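 A percent growth of 40 corresponds to 60% growth inhibition; 0 means no net growth; -100 means all cells died. Active threshold: below 10.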 Active and inactive are the calls of the source.

These compounds were tested on HL-60(TB) leukemia (assay: NCI-60 one-dose screen, 48 h (100 = growth as untreated, 0 = no growth, -100 = all killed)). Settings: 10 µM unless noted.

| SMILES | growth |
| --- | --- |
| Cn1c(-c2c(N)n(CCCN3CCOCC3)c3nc(C#N)c(C#N)nc23)nc2ccccc21 | -82.3% (active) |
| Nc1[nH][nH]c(=O)c1N=Nc1ccccc1 | 98.6% (inactive) and 102% (inactive) |
| O=C(Cn1c(-c2ccc([N+](=O)[O-])cc2)nc2ccccc21)NNC(=O)c1cccnc1 | 65.9% (inactive) |
| Oc1ccc(CN(Cc2ccc(C(F)(F)F)cc2)Cc2ccc(O)c3ncccc23)c2cccnc12 | -11% (active) |
| CCN1CCOC1C(C)C (centres undefined) | 90% (inactive) |
| CC12CCCCC1C(C(N)=O)C(=O)O2 (centres undefined) | 102% (inactive) |
| OCCN1CCN(CC/C=C2\c3ccccc3Sc3ccc(Cl)cc32)CC1 | 14.2% (inactive) and 19.5% (inactive) |
| C[C@]12C=CC(=O)C=C1CCC1C2[C@@H](O)C[C@@]2(C)C1CC[C@]2(O)C(=O)COC(=O)CCC(=O)O (some centres undefined) | 104% (inactive) |
| Cc1ccc(N)c(S(=O)(=O)O)c1 | 74.5% (inactive) |
| CCOC(=O)C1=C(N)Oc2c(sc3c(CC)cccc23)C1c1ccc(F)cc1 (centres undefined) | 23.7% (inactive) |
| COC(=O)CNC(=O)C(=O)c1c(O)c(O)c(C(C)C)c2cc(C)c(-c3c(C)cc4c(C(C)C)c(O)c(O)c(C(=O)C(=O)NCC(=O)OC)c4c3O)c(O)c12 | 24.6% (inactive) |
| Cc1ccc2c(c1)-c1cc(C)nn1-c1ccc(C#N)cc1O2 | 69.2% (inactive) |
| C/C=C(\C)C(C(=O)NC1CCCCC1)N(C(=O)C1CCc2cc(F)ccc2O1)c1ccc(Cl)cc1 (centres undefined) | 97.8% (inactive) |
| COc1ccc(-c2ccccc2)cc1C(=O)c1ccc(-c2ccccc2)cc1 | 71.4% (inactive) |
| COc1cc(Cl)cc(-c2nn(C(=O)NCCN3CCOCC3)cc2-c2ccncc2)c1 | 55.7% (inactive) |
| CN(C)c1ccc(/C=C(\C#N)c2ccccc2)cc1 | -9.62% (active) and 16% (inactive) and 9.8% (active) |
| NS(=O)(=O)c1ccc(CCNC(=O)/C=C/c2ccc(Cl)cc2)cc1 | 89.1% (inactive) |
| O=c1oc2ccc([N+](=O)[O-])cc2cc1Br | 105% (inactive) |
| Cc1ccc(-c2nc3nc(-c4ccccc4)nc(N4CCNCC4)c3o2)cc1 | -68.4% (active) |
| NS(=O)(=O)c1cc2c(cc1Cl)NC(C(Cl)Cl)NS2(=O)=O (centres undefined) | 91.5% (inactive) and 105% (inactive) |

| SMILES | growth |
| --- | --- |
| CC(C)(C)CC1(C)NC(=O)NC1=O (centres undefined) | 114% (inactive) |
| COc1cccc(-n2cc(-c3nc(Nc4cc(C)[nH]n4)c4ccccc4n3)nn2)c1 | 48.1% (inactive) |
| Nc1nc2c(c3ncccc13)C(c1ccc(Cl)c(Cl)c1)Cc1ncccc1-2 (centres undefined) | -7.14% (active) |
| CC(C)(C)NCCC(O)c1cc2c(Cl)cc(Cl)cc2c2cc(C(F)(F)F)ccc12 (centres undefined) | -60.9% (active) |
| S=c1[nH]cccc1-c1nnc2n1Nc1nc3ccc(Cl)cc3cc1CS2 | 104% (inactive) |
| COCC(N)=O | 90% (inactive) |
| Cc1cc(N(CCCNc2ccnc3cc(Cl)ccc23)Cc2cccs2)nc(Cl)n1 | -3.12% (active) |
| CCOC(=O)CC(S(=O)(=O)c1ccccc1)S(=O)(=O)c1ccccc1 | 67.9% (inactive) |
| COc1ccc(Cn2c(Br)c3c(c2-c2cc(OC)c(OC)c(OC)c2)CCc2sc(NC(C)=O)nc2-3)cc1 | 15.2% (inactive) |
| Cc1nc(N2CCOCC2)sc1S(N)(=O)=O | 97.4% (inactive) |
| Cc1oc2ncnc(Nc3ccccc3)c2c1C(=O)NCCO | 64.9% (inactive) |
| O=C1c2ccccc2C(=O)N1/N=C/c1ccc2c(c1)OCO2 | 88.1% (inactive) |
| CN([O-])c1nc(N(C)[O-])nc(N2CCOCC2)n1.CN([O-])c1nc(N(C)[OH2+])nc(N2CCOCC2)n1.[Fe+3] | 93.8% [100 µM] (inactive) |
| CCCNC(=S)N/N=C(\C)c1ccccn1 | -8.41% (active) |
| Cc1cs/c(=N\NC(=O)c2cc(-c3cc4ccccc4o3)nn2-c2ccccc2)n1-c1ccccc1 | 109% (inactive) |
| Cc1nn(-c2ccccc2)c(N2CCOCC2)c1/C=N/N=c1\sc2ccccc2n1C | 67.2% (inactive) |
| CN(C)c1ccc(/C=C/C(=O)c2ccc(-n3cc(CN4CCN(c5cc6c(cc5F)c(=O)c(C(=O)O)cn6C5CC5)CC4)nn3)cc2)cc1 | 84.6% (inactive) |
| Nc1c(N)c2ccccc2c2ccccc12 | 104% (inactive) |
| O=C(CCN1CCCC1)Nc1ccc2c(NCc3ccc(F)cc3)c3ccccc3nc2c1 | -47.3% (active) |
